Results taken from PubChem BioAssay (EPA / NIEHS).
Inconclusive results are not listed. Some compounds were tested as several samples or in several runs, with calls that do not always agree. Calls of active or inactive are those of the source. How the source made its calls, unless noted: active means hit-call score of the fitted dose curve at least 0.9, where 1 is the maximum; inactive means score below 0.9.

Experiments:
[1] = CCTE_Shafer_MEA_dev_firing_rate_mean: CCTE's Neural Network Formation Assay for Mean Firing Rate, Shafer Lab (AID 2284031)
Summary of the method: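 Steps: seed rat cortical cells (1.5 x 10^5/well) with laminin on PEI-coated MEA; dose day 0; record DIV 5/7/9/12, full media and compound exchange after DIV 5 and 9 recordings; compute well-mean firing rate AUC.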

[2] = CCTE_Shafer_MEA_dev_per_burst_spike_percent: CCTE's Neural Network Formation Assay for Percent of Spikes in a Burst, Shafer Lab (AID 2284032)
Summary of the method: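 Value is trapezoidal AUC over recordings on days 5, 7, 9 and 12 of the well-mean fraction of spikes falling in single-electrode bursts; rat cortical cultures exposed continuously from plating, treatment renewed DIV 5 and 9, fitted downward against DMSO.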

[3] = CCTE_Shafer_MEA_dev_active_electrodes_number: CCTE's Neural Network Formation Assay for Number of Active Electrodes, Shafer Lab (AID 2284040; active means hit-call score of the fitted dose curve at least 0.9, where 1 is the maximum)
Summary of the method: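 Counts electrodes per well firing at least 5 spikes/min, recorded on days 5, 7, 9 and 12 in rat cortical cultures dosed continuously from plating (treatment refreshed DIV 5, 9). Value is the area under the curve over recordings, fitted downward relative to DMSO.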

[4] = CCTE_Shafer_MEA_dev_burst_rate: CCTE's Neural Network Formation Assay for Burst Rate, Shafer Lab (AID 2284042)
Summary of the method: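 Rat primary cortical cultures on PEI/laminin MEA; compound from plating, re-dosed at DIV 5, 9 media change. Single-electrode bursts/recording length, well mean of active electrodes; AUC over DIV 5–12 recordings; loss-of-signal vs DMSO.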

[5] = CCTE_Shafer_MEA_dev_bursting_electrodes_number: CCTE's Neural Network Formation Assay for Number of Bursting Electrodes, Shafer Lab (AID 2284043; active means hit-call score of the fitted dose curve at least 0.9, where 1 is the maximum)
Summary of the method: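 Counted: electrodes with burst rate ≥1 per 2 min in each well. Cells: primary rat cortex, 1.5 x 10^5/well, on 16-electrode MEA wells. Exposure: DIV 0–12, compound renewed DIV 5 and 9. Recording days 5, 7, 9, 12; AUC vs DMSO baseline.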

[6] = CCTE_Shafer_MEA_dev_per_burst_interspike_interval: CCTE's Neural Network Formation Assay for Burst Interspike Interval, Shafer Lab (AID 2284044)
Summary of the method: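 Readout is the average time between spikes inside single-electrode bursts, taken as a well mean across bursting electrodes. Cortical neurons from rat developed networks on MEA plates under continuous 12-day exposure; recordings on days 5, 7, 9 and 12 were integrated by trapezoidal AUC.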

[7] = CCTE_Shafer_MEA_dev_burst_duration_mean: CCTE's Neural Network Formation Assay for Mean Burst Duration, Shafer Lab (AID 2284045)
Summary of the method: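 Network-formation assay in primary rat cortical neurons; treatment spans twelve days of development. Mean burst duration per well is integrated by trapezoidal AUC and fitted in the loss-of-signal direction against DMSO baseline.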

[8] = CCTE_Shafer_MEA_dev_interburst_interval_mean: CCTE's Neural Network Formation Assay for Mean Interburst Interval, Shafer Lab (AID 2284046);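 further: well-mean interburst interval of bursting electrodes as AUC over four recording days; curve fitted for decrease in interburst interval relative to DMSO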
Summary of the method: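 Rat cortical neurons, 1.5 x 10^5 cells/well, 48-well MEA; compound from day 0 through DIV 12, media and treatment renewed DIV 5/9. Recordings DIV 5, 7, 9, 12; well-mean interburst interval → trapezoidal AUC, loss direction vs DMSO.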

[9] = CCTE_Shafer_MEA_dev_inter_network_spike_interval_mean: CCTE's Neural Network Formation Assay for Mean Inter-network Spike Interval, Shafer Lab (AID 2284047)
Summary of the method: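 Primary rat cortical neurons on PEI-coated 48-well MEAs (16 electrodes/well) were exposed from plating day 0 to DIV 12, with dosing renewed at DIV 5 and 9. Recordings at DIV 5, 7, 9, 12 were collapsed by trapezoidal AUC, loss-of-signal fit vs DMSO.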

[10] = CCTE_Shafer_MEA_dev_network_spike_number: CCTE's Neural Network Formation Assay for Number of Network Spikes, Shafer Lab (AID 2284048)
Summary of the method: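 Extracellular recordings from 16-electrode wells track network formation in rat cortical cultures under continuous treatment from plating. The endpoint is network spike number, expressed as AUC across DIV 5–12 relative to DMSO vehicle.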

[11] = CCTE_Shafer_MEA_dev_network_spike_peak: CCTE's Neural Network Formation Assay for Mean Number of Electrodes in Network Spike, Shafer Lab (AID 2284049)
Summary of the method: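 Continuous 12-day exposure of rat cortical cultures, starting at plating, on MEA plates. Endpoint: electrodes participating in network-spike peaks, AUC across DIV 5–12, DMSO as negative control.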

[12] = CCTE_Shafer_MEA_dev_spike_duration_mean: CCTE's Neural Network Formation Assay for Mean Spike Duration, Shafer Lab (AID 2284051);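 further: mean network spike duration pooled as area under curve over DIV 5 to 12 recordings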
Summary of the method: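 Rat cortical primary cultures, 48-well MEA (16 electrodes/well); compound from plating, renewed DIV 5, 9. Network spike duration (AxIS adaptive detector) recorded DIV 5/7/9/12, combined as trapezoidal AUC; loss direction vs DMSO.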

[13] = CCTE_Shafer_MEA_dev_network_spike_duration_std: CCTE's Neural Network Formation Assay for Standard Deviation of Network Spike Duration, Shafer Lab (AID 2284052);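 further: area under curve of spike duration SD across recording days 5 to 12; hits are decreases in network spike duration SD versus DMSO vehicle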
Summary of the method: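 Rat cortical cultures, 1.5 x 10^5 cells/well, exposed continuously from plating to DIV 12 with media/compound renewal at DIV 5, 9. Spontaneous activity recorded DIV 5/7/9/12, AxIS adaptive spike detector; AUC across days; negative direction vs DMSO.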

[14] = CCTE_Shafer_MEA_dev_per_network_spike_spike_number_mean: CCTE's Neural Network Formation Assay for Mean Number of Spikes in a Network Spike, Shafer Lab (AID 2284053)
Summary of the method: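 Rat cortical primary cultures on 48-well MEA; compound from day 0, re-dosed with full media change DIV 5, 9. Recorded DIV 5, 7, 9, 12; spikes in 0.05 s window at network-spike peak ÷ total network spikes; AUC; loss vs DMSO.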

[15] = CCTE_Shafer_MEA_dev_per_network_spike_spike_percent: CCTE's Neural Network Formation Assay for Percent of Spikes in a Network Spike, Shafer Lab (AID 2284054)
Summary of the method: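 Developing networks of rat cortical neurons are dosed at day 0 and recorded extracellularly four times up to day 12. The endpoint is the area under the curve of percent spikes in network spikes, fitted in the negative direction relative to DMSO.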

[16] = CCTE_Shafer_MEA_dev_LDH: CCTE's Lactate Dehydrogenase Assay for Cytotoxicity in the Neural Network Formation Assay, Shafer Lab (AID 2284068; active means hit-call score of the fitted dose curve at least 0.9, where 1 is the maximum;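 further: exposure for twelve days from plating with re-dosing on DIV 5 and 9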)
Summary of the method: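 Rat cortical primary neurons, MEA culture; dosing day 0–12, full medium plus compound exchange DIV 5, 9. Read-out: LDH enzyme activity, spectrophotometric. DMSO = negative control/baseline; signal loss → cytotoxicity.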

[17] = CCTE_Shafer_MEA_dev_AB: CCTE's Alamar Blue Assay for Cytotoxicity in the Neural Network Formation Assay, Shafer Lab (AID 2284083; active means hit-call score of the fitted dose curve at least 0.9, where 1 is the maximum;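 further: resazurin reduction fluorescence as viability of cultured neurons; twelve days of exposure from plating with re-dosing on DIV 5 and 9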)
Summary of the method: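 Rat cortical primary cultures, 1.5 x 10^5 cells/well on MEA; continuous compound exposure over 12 days of network development, re-dosed with full medium change DIV 5 and 9. Alamar Blue fluorescence; loss of signal = cytotoxicity vs DMSO baseline.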

[18] = CCTE_Shafer_MEA_dev_correlation_coefficient_mean: CCTE's Neural Network Formation Assay for Mean Correlation Coefficient, Shafer Lab (AID 2284093)
Summary of the method: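 Rat cortical cultures, 1.5 x 10^5 cells/well, dosed from day 0 for 12 days. Spontaneous spikes recorded DIV 5/7/9/12; electrode-pair correlation coefficients averaged, AUC taken. Fit in loss direction vs DMSO.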

[19] = UKN2_HCS_IMR90_neural_migration: University of Konstanz (UKN) Leist Lab Neural Crest Cell Migration Assay in human induced IMR90 Pluripotent Stem Cells (UKN2) (AID 2284204); details: actives raise or lower the signal
Summary of the method: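 Using a 96-well stopper format with PLO/laminin/fibronectin coating, neural crest cells from iPSC migrate in cytokine-supplemented N2-S medium; after 24 h, chemicals are applied for a further 24 h, then cells are imaged after dye staining.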

[20] = IUF_NPC1b_proliferation_BrdU_72hr: Leibniz Research Institute for Environmental Medicine (IUF) 72-hour Neural Progenitor Cell Bromodeoxyuridine (BrdU) Proliferation Assay (NPC1b) (AID 2284207)
Summary of the method: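 Neural progenitor spheres of human fetal origin are treated for three days; BrdU added for the last 16 h is quantified by luminescence ELISA, with DMSO as baseline and EGF/FGF omission as positive control.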

[21] = IUF_NPC1a_proliferation_area_72hr: Leibniz Research Institute for Environmental Medicine (IUF) 72-hour Neural Progenitor Cell Proliferation Area Assay (NPC1a) (AID 2284208)
Summary of the method: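 hNPC spheres (human fetal cortex, GW 16-19), one per poly-Hema U-bottom well; EGF+FGF medium; dosed day 0, no re-dosing; 72 h, 37C, 5% CO2; phase-contrast sphere area; DMSO = baseline; minus-GF = positive ctrl.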

[22] = IUF_NPC1_viability_72hr: Viability Assessment at 72 hours in the Leibniz Research Institute for Environmental Medicine (IUF) Neural Progenitor Cell Proliferation Assay (NPC1) (AID 2284209)
Summary of the method: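 Spheres of primary human neural progenitors were plated singly in proliferation medium and treated for 72 h. Mitochondrial reduction of resazurin was then measured by fluorescence and analysed against DMSO controls.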

[23] = CCTE_Mundy_HCI_Cortical_Synap_Neur_Matur_NeuriteSpotCountPerNeuriteLength: CCTE's Synaptogenesis and Neurite Maturation Assay in rat cortical cells for Neurite Spot Count per Neurite Length, Mundy Lab (AID 2284210)
Summary of the method: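 Neurite-associated synapse density (synaptophysin puncta per unit neurite length) is measured by fluorescence high-content imaging in rat cortical cultures treated from DIV 7 and fixed at DIV 12, with DMSO as negative control.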

[24] = CCTE_Mundy_HCI_Cortical_Synap_Neur_Matur_BPCount: CCTE's Synaptogenesis and Neurite Maturation Assay in rat cortical cells for Branch Point Count, Mundy Lab (AID 2284211)
Summary of the method: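 HCI read-out of branch points from MAP2/synaptophysin/Hoechst immunofluorescence; rat cortical cultures, AraC DIV 5, dosing DIV 7, fixed DIV 12; fit in positive direction vs DMSO baseline.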

[25] = CCTE_Mundy_HCI_Cortical_NOG_NeuriteCount: CCTE's Neurite Outgrowth Assay in rat cortical cells for Neurite Count, Mundy Lab (AID 2284212);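 further: cells fixed about two days after chemical exposure began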
Summary of the method: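 Rat cortical primary cells; compound added 2 h post-plating, 1/10 dilution of working solution. Anti-betaIII-tubulin/AF488 ICC; ArrayScan neurite count vs DMSO.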

Measured: AC50

CCCCCC=C(C)C(CC)CCO (stereo unspecified)
inactive: [1] | [2] | [3] | [4] | [5] | [6] | [7] | [8] | [9] | [10] | [11] | [12] | [13] | [14] | [15] | [16] | [17] | [18] | [19] | [20] | [21] | [22] | [23] | [24] | [25]
active: [15] 5 µM
